Results filed as inconclusive are left out. Values without a mark were called inactive. The source made the active and inactive calls. Calls follow the shape of the dose curve; as a rule, active = well fitted cell-killing curve with a large enough effect in the repeat runs; inconclusive = weak or mixed curves; inactive = flat fitted curve, though single readings scatter.
Test: qHTS assay to identify small molecule antagonists of the estrogen related receptor (ERR) signaling pathway - cell viability counter screen (AID 1224818)
Settings: ERR reporter cell line viability counter screen; series mostly up to 46.1 µM; viability change, negative = cytotoxic: at the top concentration
Text: National Center for Advancing Translational Sciences [NCATS]
NIH Chemical Genomics Center [NCGC]
U.S. Environmental Protection Agency [EPA]
National Institutes of Environmental Health Sciences [NIEHS]
National Toxicology Program [NTP]
U.S. Food and Drug Administration [FDA]
Estrogen related receptors (ERRs), the first orphan nuclear receptors discovered, play an important role in the control of cellular energy metabolism. ERRs are required for high-energy production in response to the environmental challenges. ERR-alpha was also identified as an adverse marker for breast cancer progression; ERR-alpha-positive tumors have a poor prognosis. To screen and to identify environmental compounds that perturb the ERR signaling pathways could provide valuable information for potential therapeutic or preventive measures in the treatment of metabolic disease. To differentiate true ERR antagonists or agonist from cytotoxic substances, the assay is multiplexed with cell viability assay.
Tox21 Assay Protocol Summary:
The ERR cells were dispensed at 2,000 cells/5 ul/well in 1536-well white plates using a Multidrop dispenser. After the assay plates were incubated at a 37 C/5% CO2 incubator for 6 hours, 23 nL of compounds dissolved in DMSO, positive and negative controls or DMSO only was transferred to the assay plate by a pin tool. The plates were incubated at 37 C for 17.5 hours. 1 ul/well of CellTiter-Fluor reagent was added into the assay plates using a Flying Reagent Dispenser. After 30 min incubation at 37 C/5% CO2, the fluorescence intensity in the plates was measured using a ViewLux plate reader.
% is scaled to controls: 0 for no effect and ±100 for the full control effect.

Structure (SMILES)	viability change, negative = cytotoxic	outcome
Cc1cccc(C)c1NC(=O)C(C)N (stereo not given)	8.55%	
CC(C(=O)O)c1ccc(CC2CCCC2=O)cc1 (stereo not given)	-1.92%	
CN1CCC(=C2c3ccccc3CC(=O)c3sccc32)CC1	-5.29%	
Brc1c(NC2=NCCN2)ccc2nccnc12	-6.31%	
CC(C[N+](C)(C)C)OC(N)=O (stereo not given)	5.05%	
CC(=O)OCC(=O)[C@@]1(O)CC[C@H]2[C@@H]3CCC4=CC(=O)CC[C@]4(C)[C@H]3C(=O)C[C@@]21C	16%	
CCn1nc(C(=O)O)c(=O)c2cc3c(cc21)OCO3	8.99%	
C[C@](N)(Cc1ccc(O)cc1)C(=O)O	16.4%	
CC(C)(c1ccc(O)cc1)c1ccc(O)cc1	-18% [at 92.2 µM]	
CCOC(=O)Nc1ccc(NCc2ccc(F)cc2)nc1N	-0.257%	
CCN(CC)CCNC(=O)c1cc(S(C)(=O)=O)ccc1OC	8.82%	
CC(C)NCC(O)c1ccc(NS(C)(=O)=O)cc1 (stereo not given)	1.85%	
COC(=O)c1c(Cl)c(Cl)c(C(=O)OC)c(Cl)c1Cl	2.24% [at 92.2 µM]	
NCCc1cnc[nH]1	17%	
O=c1cc(-c2ccccc2)oc2ccccc12	-11% [at 92.2 µM]	
CCN1CCC[C@H]1CNC(=O)c1cc(S(N)(=O)=O)ccc1OC	2.8%	
C[C@H](NC(CCc1ccccc1)C(=O)O)C(=O)N1CCC[C@H]1C(=O)O (stereo not given in full)	8.63%	
Oc1ccc(C2CNCCc3c2cc(O)c(O)c3Cl)cc1 (stereo not given)	8.06%	
Cc1ccc(=O)n(-c2ccccc2)c1	-1.14%	
CC(C)(C)c1ccc(O)c(O)c1	-14.6% [at 92.2 µM]	

Structure (SMILES)	viability change, negative = cytotoxic	outcome
CCn1ccnc1CC1COc2ccccc2O1 (stereo not given)	7.93%	
Nc1nc2c(ncn2COC(CO)CO)c(=O)[nH]1	2.91%	
Nc1cc(=O)[nH]c(N)n1	1.87%	
CCO/C([O-])=N/c1c[n+](N2CCOCC2)no1	10.2%	
c1cnc(N2CCN(Cc3ccc4c(c3)OCO4)CC2)nc1	-4.41%	
OC(CCN1CCCCC1)(c1ccccc1)C1CC2C=CC1C2 (stereo not given)	0.742%	
COCCc1ccc(OCC(O)CNC(C)C)cc1 (stereo not given)	-4.02%	
CCCN(CCC)CCc1cccc2c1CC(=O)N2	-0.5%	
COC(=O)[C@@H](N)Cc1ccc(O)c(O)c1	7.83%	
Cc1[nH]c(=O)c(C#N)cc1-c1ccc2nccn2c1	-4.83%	
COc1ccccc1OCC(O)CN1CCN(CC(=O)Nc2c(C)cccc2C)CC1 (stereo not given)	0.797%	
COc1ccc(CCN(C)CCCC(C#N)(c2cc(OC)c(OC)c(OC)c2)C(C)C)cc1OC (stereo not given)	-17%	
CCN(CC)CCOCCOC(=O)C1(c2ccccc2)CCCC1	7.72%	
C[N+](C)(C)CCCCCC[N+](C)(C)C		inactive
Nc1ccc(S(=O)(=O)Nc2ccnn2-c2ccccc2)cc1	7.5%	
CCN(Cc1ccncc1)C(=O)C(CO)c1ccccc1 (stereo not given)	9.5%	
O=C(O)CN(CCOCCOCCN(CC(=O)O)CC(=O)O)CC(=O)O	2.25%	
CCN1CCC[C@H]1CNC(=O)c1c(O)c(Cl)cc(Cl)c1OC	4.65%	
Cc1nc2c([nH]1)c(=O)n(C)c(=O)n2Cc1ccco1	11.2%	
N=C(N)c1ccccc1	-1.37%	

From PubChem BioAssay (Tox21)
